Compounds with a hit are over-represented: about 3.9% of the library has one in this group of screens.
BoNT-A LC inh2 – blocks Botulinum neurotoxin A light chain protease; inhibition, % at 10 µM; actives 0.17% (n = 360,000); multiplex microsphere protease substrate cleavage, flow cytometry; AID 588499; further: plate controls were buffer without enzyme for full effect and enzyme alone for no effect
Autofluor counter – counter-screen for toxin protease inhibitors: compound fluorescence; compound autofluorescence counterscreen, microsphere flow cytometry; stronger effect = higher value; fluorescence intensity (no concentration beside the values); actives 3.1% (n = 360,000); in the data active means fluorescence intensity above about 16000; inconclusive means no clear call, values can overlap the other calls
Anthrax LF inh2 – blocks Bacillus anthracis lethal factor protease; P15917; multiplex microsphere protease cleavage assay, LF; inhibition, % at 10 µM; actives 0.12% (n = 360,000); AID 588501; further: plate controls were buffer without enzyme for full effect and enzyme alone for no effect
Target sequence (P15917 whole entry, looked up): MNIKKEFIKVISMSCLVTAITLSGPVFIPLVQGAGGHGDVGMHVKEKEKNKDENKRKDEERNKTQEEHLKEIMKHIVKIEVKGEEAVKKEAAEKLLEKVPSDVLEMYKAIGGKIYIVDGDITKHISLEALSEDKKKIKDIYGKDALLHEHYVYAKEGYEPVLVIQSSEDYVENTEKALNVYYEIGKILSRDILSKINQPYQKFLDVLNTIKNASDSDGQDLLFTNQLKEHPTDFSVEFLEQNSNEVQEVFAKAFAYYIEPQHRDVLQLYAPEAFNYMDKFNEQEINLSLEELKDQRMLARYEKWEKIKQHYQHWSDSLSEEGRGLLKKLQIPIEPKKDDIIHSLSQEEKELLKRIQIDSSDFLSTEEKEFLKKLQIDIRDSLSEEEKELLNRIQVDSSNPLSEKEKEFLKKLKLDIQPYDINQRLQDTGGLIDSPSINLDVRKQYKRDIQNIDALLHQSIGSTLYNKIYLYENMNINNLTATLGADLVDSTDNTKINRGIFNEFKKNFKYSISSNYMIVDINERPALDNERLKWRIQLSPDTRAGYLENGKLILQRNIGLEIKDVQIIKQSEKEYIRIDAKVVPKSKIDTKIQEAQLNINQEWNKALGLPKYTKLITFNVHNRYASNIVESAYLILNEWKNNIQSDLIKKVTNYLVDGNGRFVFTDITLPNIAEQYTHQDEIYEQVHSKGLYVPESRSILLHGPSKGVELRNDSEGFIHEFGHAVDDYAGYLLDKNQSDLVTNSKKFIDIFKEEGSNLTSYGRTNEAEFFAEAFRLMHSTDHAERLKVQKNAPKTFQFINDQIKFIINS
SARS 3CLpro inh – SARS-CoV 3CLpro protease inhibition. actives 0.14% (n = 290,000). inhibition, % at 6 µM. recombinant SARS-CoV 3CLpro, quenched FRET peptide cleavage. AID 1706; in the data active means inhibition above about 12%
CCHF vOTU inh – CCHFV vOTU protease inhibition. Pep-AMC fluorescence. actives 0.55% (n = 370,000). inhibition, % at 11.5 µM. AID 651958; in the data active means inhibition above about 30%; further: 0% = vehicle wells with enzyme and 100% = no enzyme wells
BoNT F protease – blocks Botulinum neurotoxin F light chain protease; Multiplex microsphere protease cleavage assay, flow cytometry; inhibition, % at 10 µM; actives 0.22% (n = 360,000); AID 588497; in the data active means inhibition above about 35%, passing the limit was not always enough; inconclusive means no clear call, values can overlap the other calls; further: plate controls were buffer without enzyme for full effect and enzyme alone for no effect
* marks the source's active call; other numbers are inactive results; ? = inconclusive; nt = not tested or not shown. Unless noted, no stated cut-off is given here; in the data, active means inhibition above about 30%; inconclusive means no clear call, values can overlap the other calls; inactive means below that.

SMILES	BoNT-A LC inh2	Autofluor counter	Anthrax LF inh2	SARS 3CLpro inh	CCHF vOTU inh	BoNT F protease
Cc1cc(Nc2ccccc2)nc(N2CCOCC2)n1	-0.6	4787	-2.1	6.7	6.6	-13.6
Cc1ccc(NC(=O)Cc2cccc(OC(F)(F)F)c2)c(S(=O)(=O)N2CCOCC2)c1	nt	nt	nt	nt	1.6	nt
COc1ccc(-c2cc3ccccc3oc2=O)cc1NC(=O)c1ccc(Br)o1	0.5	2867	-1.5	-4.9	-1.8	2.8
NC(=O)CSc1nnc(COc2ccccc2)n1N	1.6	?	-4.0	1.9	-3.4	6.5
CC(C)(C)C1CCc2onc(C(=O)Nc3cnn(Cc4ccc(F)cc4)c3)c2C1 (centres undefined)	3.5	18196*	-0.9	3.4	6.2	0.2
O=C(O)CCNc1cc(N2CCN(C(=O)c3ccco3)CC2)c2noc3c2c1C(=O)c1ccccc1-3	0.7	4996	0.5	-4.5	54.5*	-5.5
COc1ccc(C(=O)/C=C/c2cn(CN3CCN(C)CC3)c3ccccc23)cc1	-1.0	23529*	-1.0	-3.1	nt	-1.3
N#Cc1c2c(nc(N)c1-c1ccccc1)CCCCC2	0.0	2670	0.6	-1.7	2.6	5.4
C/C(=C\c1ccccc1)CN1CCN(c2ccccc2)CC1	1.3	21899*	-2.1	0.2	2.3	-1.1
O=C(Cc1ccccn1)Nc1ccccc1	1.3	22456*	1.8	-1.5	-2.6	2.3
O=C(CSCc1cnn(-c2ccccc2)c1-n1cccc1)N1CCN(Cc2ccccc2)CC1	?	18611*	-2.8	-1.7	10.3	8.5
FC(F)(F)c1cccc(NC(=S)NCCc2ccccn2)c1	0.7	21974*	-5.6	-3.0	-5.4	-1.2
CC(=O)Nc1ccccc1NC(=O)C(F)(F)F	-1.2	16513*	-2.2	-2.2	-1.8	-5.8
O=C(CCc1ccccc1)c1ccc2c(c1)OCCCO2	?	19780*	-0.9	-0.3	5.1	4.3
COc1ccc(C2CC(=O)C(c3cccc(C)c3)=CN2Cc2ccccc2)cc1 (centres undefined)	nt	nt	nt	nt	8.0	nt
CN1CCN(S(=O)(=O)c2ccc(NC(=O)c3csc4ccccc34)cc2)CC1	?	16528*	-3.7	-0.8	nt	-1.0
Cc1ccccc1-n1cnc2cc(NCc3cccs3)ccc21	?	23047*	-3.0	-1.3	11.9	-8.4
O=C(CCn1c(=O)c2sccc2n(CC(=O)NCc2ccco2)c1=O)NCc1ccccc1	-4.2	24369*	-4.2	7.0	15.9	-8.8
N=c1n(-c2ccccc2)c(O)cc(=O)n1-c1ccccc1	-2.6	22975*	-0.4	3.2	8.8	-6.9
Cc1ccc(S(=O)(=O)N2CCCc3nc(-c4ccccc4)ccc32)cc1	nt	nt	nt	nt	-5.5	nt
CC1=CC2(C(Cc3ccccc3)N(CC3CC3)C(=NC(=O)c3ccccc3)N2C(=O)OCc2ccccc2)n2c(=O)n(-c3ccccc3)c(=O)n2C1 (centres undefined)	nt	nt	nt	nt	2.8	nt
O=C(NCc1ccccc1)OCCCN1C(=O)CCC12CCCCC2	nt	nt	nt	nt	-7.4	nt
COc1ccc2cc(C#N)c(NC(C)C)nc2c1	0.9	4539	-2.5	-3.2	-38.5	-27.1
CN(NC(=O)C(=O)NCc1ccco1)C(=O)NC1CCCCC1	nt	nt	nt	nt	-5.3	nt
CCSc1nnc([C@H](Cc2ccccc2)NC(=O)OC(C)(C)C)o1	0.2	23861*	-1.1	1.4	5.0	-2.5
SMILES	BoNT-A LC inh2	Autofluor counter	Anthrax LF inh2	SARS 3CLpro inh	CCHF vOTU inh	BoNT F protease
Cc1cc(=O)oc(C)c1C(=O)NCC1COc2ccccc2O1 (centres undefined)	6.0	20933*	-6.3	-7.0	-17.4	5.5
CN1OC[C@@H]2CN(Cc3ccc4c(c3)OCO4)[C@H](c3ccc(N4CCCCC4)cc3)C[C@@H]21	-14.6	23460*	-21.9	nt	19.9	15.4
CCN1CCN(Cc2c(OC)ccc3ccccc23)CC1	3.6	19532*	0.0	2.2	-8.6	4.3
N#CCC[C@@H]1CC[C@]2(CCCN(C(=O)C3CCCCC3)C2)O1	nt	nt	nt	nt	-3.5	nt
c1ccc(-c2nc(-c3ccco3)cs2)nc1	0.8	22107*	0.7	3.2	-8.3	1.2
O=C1NC(c2ccc(Br)cc2)Nc2sc3c(c21)CCC3 (centres undefined)	1.0	22598*	-3.9	-3.4	-0.6	1.8
Nc1nnc(Cc2ccc(F)cc2)s1	1.4	4021	4.4	0.3	6.9	-1.4
Cc1cccc(Cl)c1NC(=O)N(C)c1ccccc1	nt	nt	nt	nt	12.0	nt
NC(=O)CC1NC(=O)c2ccccc21 (centres undefined)	0.2	23615*	2.4	3.9	9.6	1.9
O=C(Nc1cccc(Cl)c1)N1CCCC1	0.6	3709	0.0	-0.1	13.0	-3.5
COc1ccc(/C=C2\C(=O)NCC(=O)N2C)cc1	4.6	6212	34.2*	-0.9	-11.1	87.7*
O=C(CSc1nc2c(c(=O)[nH]1)CCCC2)Nc1ccc(Cl)cc1F	0.5	20550*	-2.9	-3.5	1.1	-0.2
Cc1c(C(=O)N2CCN(S(=O)(=O)c3ccccc3)CC2)oc2ccccc12	-3.5	7117	-2.1	nt	1.7	-9.4
O=C(c1ccc(NS(=O)(=O)c2ccc(F)cc2)cc1)N1CCOCC1	1.6	5095	-1.3	nt	33.1*	8.1
CCS(=O)(=O)N1CCN(C(=O)COc2ccc(-c3ccccc3)cc2)CC1	-0.2	22952*	-21.4	-2.5	-8.8	0.2
COc1cccc(NC(=O)c2cc([N+](=O)[O-])ccc2N2CCN(C)CC2)c1	-0.1	2725	0.4	0.8	1.4	-5.9
CCCCNC(=O)C1CCN(C(=O)Nc2ccc(C)cc2)CC1	-0.4	6543	-8.8	-0.4	-3.6	2.0
CN(Cc1ccccc1)C(=O)OCc1cn(Cc2cccc(F)c2F)nn1	nt	nt	nt	nt	-2.3	nt
COc1cc(CNn2nnnc2N)ccc1OCC(=O)NC(C)(C)C	0.7	23140*	-0.8	0.3	2.4	-0.7
O=C(CSCc1ccccn1)Nc1ccccc1	-1.0	2399	-1.3	0.9	3.5	-20.6
CCCCCCCCN1C(=O)[C@@H](CC(=O)N2CCSCC2)C[C@@]2(C(=O)OC)C1=C[C@H](C(C)(C)C)O[C@@H]2C	nt	nt	nt	nt	9.4	nt
CCCCOc1ccc(C(=O)Nn2cnnc2)cc1	?	23869*	-5.1	2.1	7.6	0.1
COc1cccc(CNC(=O)c2ccc(S(=O)(=O)N3CCOCC3)cc2)c1	nt	nt	nt	nt	0.6	nt
CC(C)(C)OC(=O)n1cc(-c2ccccc2)c2c(-c3ccccc3)c(O)ccc21	nt	nt	nt	nt	10.0	nt
Cc1cc(/C=C(/C#N)c2nc3ccccc3[nH]2)c(C)n1-c1cc(C(=O)O)cc(C(=O)O)c1	1.1	3938	-4.9	-4.5	7.0	-2.1
CCN(CC)S(=O)(=O)c1ccc2oc(C(=O)NCCN3CCOCC3)c(C)c2c1	-1.1	5315	-2.2	4.8	-5.2	-1.2
O=C(NCc1ccccc1)N1CCC(c2nc3ccc(Cl)cc3[nH]2)CC1	nt	nt	nt	nt	7.4	nt
